# Screens deposited in PubChem by National Center for Advancing Translational Sciences (NCATS).
# LASV entry inh: Lassa virus entry inhibition | Lassa virus pseudotyped entry inhibition, cell-based qHTS | Potency, µM (series often up to 49.2 µM), hits mostly inhibitors | 4.1% of 18,000 active | AID 720533
# MARV entry inh: inhibitors of Marburg virus binding or entry into cells; Potency, µM (top dose mostly 49.2 µM), usual class: inhibitors; 6.5% of 18,000 active; Marburg virus pseudotype entry/binding inhibition, cell-based; AID 720532
# A number is an active result; . = inactive; ? = inconclusive; / = not tested or not shown; ! = not active in a repeat; [ ] = another dose, or the depositor's remark. Shown are actives, neighbours in structure and some others; about 8.6% of the full set was active somewhere. Calls come from the whole dose curve; tested in HEK293 cells.
SMILES,LASV entry inh,MARV entry inh
Cc1cc(O)cc(C)c1C=Cc1cncc(-c2nn[nH]n2)c1,.,.
CC=COC(=O)N[C@@H](c1ccccc1)[C@]1(C(C)=O)CCCC1=O,/,.[8.59 µM]
C[C@@H]1O[C@@H](O[C@@H]2C=C3CC[C@@H]4[C@H](CC[C@]5(C)[C@@H](c6ccc(=O)oc6)CC[C@]45O)[C@@]3(C)CC2)[C@H](O)[C@H](O)[C@H]1O,1µM,?
CC[C@@H](C)[C@H](NS(=O)(=O)c1cccc2ccccc12)C(=O)N[C@H](C=O)Cc1c[nH]c2ccccc12,?,3.5µM
CCOC(=O)C1Oc2ccccc2C(C(=O)OC)=C1C(=O)OC (centres undefined),.,.
COCOc1cc(OC)ccc1C(=O)C=Cc1ccc([N+](=O)[O-])cc1,/,.[8.59 µM]
COc1cc(/C=C/C(=O)O[C@H]2CC[C@]34C[C@]35CC[C@]3(C)[C@@H]([C@H](C)CCC=C(C)C)CC[C@@]3(C)[C@@H]5CC[C@H]4C2(C)C)ccc1O,25µM!,.
C=COC[C@@H]1CN2[C@H](c3ccc(Br)cc3)[C@H](C)CC[C@H]2C(=O)O1,.[8.59 µM],.[8.59 µM]
CCN1C(=O)NC(c2cccc(F)c2)C(C(=O)OC)=C1C (centres undefined),.[8.59 µM],.[8.59 µM]
CCOC(=O)C1=CN(CCC=C(C)C)C(=O)NC1c1ccccc1 (centres undefined),.[8.59 µM],.[8.59 µM]
COC(=O)C1=C(C)NC(C)=C(C(=O)OCC(C)=O)C1c1ccccc1[N+](=O)[O-] (centres undefined),?,.
CCCCCCCCCCCCCCCC(=O)OC[C@H](O)[C@H]1OC(=O)C(O)=C1O,.,.
C[C@]12CC[C@H](OS(=O)(=O)O)CC1=CC[C@@H]1[C@@H]2CC[C@]2(C)C(=O)CC[C@@H]12,.,.
COc1ccc2c3c(c(=O)oc2c1)[C@H]1O[C@](c2ccsc2)(Cc2cc(C#N)ccc21)O3,.[8.59 µM],.[8.59 µM]
CN(C)CCc1cc2c(c3c1ccc1ccccc13)OCO2,?,13µM
COC(=O)C1=C(C)N(Cc2ccccc2)C(=NCCc2c[nH]c3ccccc23)NC1c1cccc(F)c1 (centres undefined),/,.[8.59 µM]
CN(C)[C@H]1CCN([C@H]2C[S+](=O)([O-])N[C@H]2COCc2ccccc2)C1,.,.
O=C(NC[C@@H]1CCCN2CCCC[C@H]12)c1cnn(-c2nccc(-c3cc4ccccc4o3)n2)c1C1CC1,?,11µM
O=C1NCN(c2ccccc2)C12CCN(CC1COc3ccccc3O1)CC2 (centres undefined),.,.
CC1(C)O[C@H]2O[C@H]([C@H](O)CON=C3[C@H]4CCn5c(=O)n(-c6ccccc6)c(=O)n5[C@@H]4[C@H](O)[C@@H]4O[C@H]34)[C@H](O)[C@@H]2O1,.[8.59 µM],.[8.59 µM]
CC(C)(C)NCC(O)COc1ccc(NC(=O)NC2CCCCC2)cc1 (centres undefined),.,.
NC[C@@H](O)c1ccc(O)c(O)c1,.,?
NC(=O)c1ccc2c(-c3ccnc(NCCCO)n3)c(-c3ccc(F)cc3)nn2c1,.,?
CCC(C)c1cc([N+](=O)[O-])cc([N+](=O)[O-])c1OC(C)=O (centres undefined),.,.
CO/N=C(\C(=O)N[C@@H]1C(=O)N2C(C(=O)O)=C(CSc3nc(C)c(CC(=O)O)s3)CS[C@H]12)c1csc(N)n1,.,.
SMILES,LASV entry inh,MARV entry inh
Oc1cccc[c]1[Hg][Cl],1µM,?
C[C@@H](ON=C1[C@H]2CCn3c(=O)n(-c4ccccc4)c(=O)n3[C@@H]2[C@H](O)[C@@H]2O[C@H]12)c1cn([C@H](CO)Cc2ccccc2)nn1,/,.[8.59 µM]
CN(C)CC(O)Cn1c2ccc(Br)cc2c2cc(Br)ccc21 (centres undefined),22µM,7.9µM
OCc1c[nH]c2ccccc12,31.6µM!,31.6µM!
CCCC[C@@H](C=O)NC(=O)[C@H](CC(C)C)NC(=O)[C@H](CC(C)C)NC(C)=O,10µM,0.089µM
Cc1c(C(=O)NN2CCCCC2)nn(-c2ccc(Cl)cc2Cl)c1-c1ccc(Cl)cc1,16µM,14µM
CCCNC(=O)OC[C@H]1O[C@H](CCON=C2[C@H]3CCn4c(=O)n(-c5ccccc5)c(=O)n4[C@@H]3[C@H](O)[C@@H]3O[C@H]23)C=C[C@H]1Oc1ccc(OC)cc1,.[8.59 µM],.[8.59 µM]
O=C(CCCN1CCC(n2c(=O)[nH]c3ccccc32)CC1)c1ccc(F)cc1,.,.
C=CCOC(=O)N[C@H](C(C(=O)OC)=C(C)NCc1ccccc1)c1ccc(Br)cc1,.[8.59 µM],.[8.59 µM]
CSc1ccc2c(c1)N(CC[C@H]1CCCCN1C)c1ccccc1S2,?,7.9µM
CCOC(=O)CCN1C(=O)[C@@H]2[C@H]3[C@H](O)[C@H](O)CC(=NNC(=O)OCc4ccc(OC)cc4)[C@@H]3CC[C@H]2C1=O,?,.[8.59 µM]
CCOC(=O)[C@]12C[C@@H]3CCN(C(=O)N(C(C)=O)[C@@H]1c1ccccc1)[C@@H]32,.[8.59 µM],.[8.59 µM]
